According to PubChem BioAssay (NCI):
Compounds without any hit were thinned out: in the full panel of roughly 83,000, 20% have a hit.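 Method: cells in 96-well plates; compound added at one concentration; 48 h incubation; percent growth measured; values under 10 scored active.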 Activity calls are given as the source filed them.

What follows are molecules tested on MDA-MB-468 breast (assay: NCI-60 one-dose screen, 48 h (100 = growth as untreated, 0 = no growth, -100 = all killed)). Conditions: 10 µM unless noted.
With `CN(C)c1ccc(C(c2ccc(O)cc2)c2ccc(N(C)C)cc2)cc1` the growth was 1.1% (active). In the case of `O=C1C(Cl)=C(Nc2ccc(O)cc2)C(=O)N1Cc1ccc(Cl)cc1`, the growth was 5.88% (active). For `CN1CCN(C(=O)c2ccc(NC(=O)Nc3ccc(-c4nc(N5CCOCC5)c5cccn5n4)cc3)cc2)CC1`, the growth was -60.7% (active). In the case of `CN1CCN(c2nc(C3=C(c4c[nH]c5ccccc45)C(=O)NC3=O)c3ccccc3n2)CC1`, the growth was 131% (inactive). For `C#C[C@]1(O)CCC2C3CCc4cc(OC5CCCC5)ccc4C3CC[C@@]21C` (stereo not given in full), the growth was 69.1% (inactive). In the case of `CCOc1ccc([C@@H]2[C@@H](Oc3ccccc3)C(=O)N2c2cc(OC)c(OC)c(OC)c2)cc1`, the growth was 29.4% (inactive). For `COc1ccc2oc(=O)cc(CN3C(=O)S/C(=C\c4ccc(Cl)cc4)C3=O)c2c1`, the growth was 101% (inactive). In the case of `CCCCCNCCCCCNc1cc(OC)cc2cccnc12`, the growth was 45.3% (inactive). With `CO[C@H]1C[C@@H]2CC[C@@H](C)[C@@](O)(O2)C(=O)C(=O)N2CCCC[C@H]2C(=O)O[C@H]([C@H](C)C[C@@H]2CC[C@@H](OCCO)[C@H](OC)C2)CC(=O)[C@H](C)/C=C(\C)[C@@H](O)[C@H](OC)C(=O)[C@H](C)C[C@H](C)\C=C/C=C/C=C/1C` the growth was 26.9% (inactive). `Clc1ccc2c(NCCNc3nc(N4CCCCC4)nc4ccccc34)ccnc2c1` was tested, and the growth was -31.7% (active). `CC(=O)N[C@H](C(=O)N[C@@H](CCCNC(=N)N)C(=O)N[C@@H](CCCCN)C(=O)N[C@@H](CCCNC(=N)N)C(=O)NC(C(=O)N[C@@H](CC(C)C)C(=O)N[C@@H](CCCNC(=N)N)C(=O)N[C@@]1(C)CCC/C=C\CCC[C@@](C)(C(=O)N[C@@H](CCCNC(=N)N)C(=O)N[C@@H](CCC(=O)O)C(=O)N[C@@H](CC(C)C)C(=O)N[C@H](C(=O)N[C@@H](CCC(=O)O)C(N)=O)C(C)C)NC(=O)[C@H](CCC(N)=O)NC(=O)[C@H](CC(C)C)NC(=O)[C@H](CC(C)C)NC1=O)[C@@H](C)O)C(C)C` (stereo not given in full) was tested, and the growth was 31.9% (inactive). In the case of `O=C(Nn1c(NCC(=O)N2c3ccccc3Sc3ccccc32)nnc1-c1ccc(O)cc1)c1ccccc1`, the growth was 104% (inactive). For `O=C(N=Nc1c(Cl)c(O)c2ccccc2c1O)C(=O)Nc1cccc(C(F)(F)F)c1`, the growth was 80.8% (inactive). With `NC(N)=Nc1ccc(Oc2cccc(Nc3ccc(Cl)c(C(F)(F)F)c3)c2)cn1` the growth was -84.4% (active). `CCCCN(CCCC)CCCN=c1nc2c(c(N)n1-c1ccccc1)c(=S)n(-c1ccccc1)c(=S)n2-c1ccccc1` was tested, and the growth was -89.9% (active). In the case of `CC1(C)CCC[C@]23C(=O)O[C@](O)(C(=O)C4=C[C@@](C)(/C=C/CCCc5ccc6ccc7cccc8ccc5c6c78)CC[C@@]42O)[C@@H]13`, the growth was -70% (active). For `CCOC(=O)c1cc(/C=C/c2ccc(Cl)cc2Cl)on1`, the growth was 37.6% (inactive). In the case of `OC1CCN(CCCOc2c3ccc(Cl)cc3nc3c2oc2ccccc23)CC1`, the growth was -43.9% (active). In the case of `Ic1ccc(Nc2nc3nonc3nc2Nc2ccc(I)cc2)cc1`, the growth was -4.36% (active). For `Clc1ccc2c(NCCCCNc3nc(N4CCCCC4)nc4ccccc34)ccnc2c1`, the growth was 7.06% (active). `COc1cc2ncnc(Nc3ccc(F)c(Cl)c3)c2cc1NC(=O)/C=C/CN1CCCCC1` was tested, and the growth was -82.2% (active). In the case of `CCCCCCCCCCCC[N+]1(CCCCCCCCCCCC)CCCC(C)C1` (stereo not given), the growth was -89.7% (active). For `Clc1ccccc1[C@@H]1C[C@@H]2Cc3cc(Br)c4ccccc4c3N1O2`, the growth was 4.19% (active). `COc1ccc(C(=O)/C=C/c2ccc(Cl)cc2)cc1S(=O)(=O)Nc1c(N)nc(SC)[nH]c1=O` was tested, and the growth was 47.3% (inactive). For `CC(C)(C)n1cc(-c2ccnc(NCCNS(=O)(=O)c3ccc(Br)cc3)c2)c(-c2cccc(O)c2)n1`, the growth was 2.11% (active). In the case of `COc1cc2nc(SCc3cc(OC)c(OC)c(OC)c3)n(Cc3ccccc3)c(=O)c2cc1OC`, the growth was -10.1% (active). For `C=C(OC(C)=O)c1ccccc1`, the growth was 103% (inactive). In the case of `Cc1cc(N2CCN(c3ccnc4cc(Cl)ccc34)CC2)nc(NC2CCCCC2)n1`, the growth was -5.23% (active). For `Cn1cc(-c2noc(C(=O)c3cn(C)c4ncccc34)n2)c2ccccc21`, the growth was -9.42% (active). For `CC[C@H](C)[C@H](NC(=O)[C@H](CCCCN)NC(=O)[C@H](CCCCN)NC(=O)[C@@H](NC(=O)[C@@H](NC(=O)[C@@H](N)Cc1cnc[nH]1)[C@@H](C)CC)[C@@H](C)CC)C(=O)N[C@@H](CCCNC(=N)N)C(=O)N[C@H](C(=O)N[C@@H](Cc1c[nH]c2ccccc12)C(=O)N[C@@H](Cc1ccc(O)cc1)C(=O)N[C@@H](CCCNC(=N)N)C(=O)N[C@@H](CCCCN)C(=O)N[C@@H](C)C(=O)N[C@@H](Cc1c[nH]c2ccccc12)C(=O)N[C@@H](Cc1cnc[nH]1)C(=O)N[C@H](C(=O)N[C@@H](CC(C)C)C(=O)NCC(=O)N[C@@H](CCCCN)C(=O)N[C@H](C(N)=O)C(C)C)C(C)C)[C@@H](C)O`, the growth was 59.2% (inactive).
